Measured values reported in PubChem BioAssay (Tox21).
Several values for one entry are separate records, joined by “and”; a condition that tells them apart may be missing. Identical values can stand only once. Records with an inconclusive call do not appear. A call without a number means that no potency is given here. The source holds several records for some structures; these can differ, active in one and inactive in another. Activity calls are given as the source filed them. Unless noted, calls come from the whole dose curve; as a rule, active = well fitted curve in the direction sought with a large enough effect in the repeat runs; inconclusive = weak or mixed curves; inactive = no such curve, though single readings can be large; an effect the other way counts as inactive or inconclusive.

Legend:
[1] = qHTS RealTime-Glo MT Cell Viability Assay in HEK293 cells - 24 hour (AID 1224886); note: top concentration of the series differs between compounds; nearly all actives have a fitted effect of over 50% in size
Method in brief: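 HEK293 cells seeded with NanoLuc/prosubstrate reagent, rested 5 h at 37 C, then dosed and kept at 37 C up to 40 h. Nonlytic real-time luminescence from viable cells read at 0, 8, 16, 24, 32 and 40 h.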

[2] = A CellTox Green Cytotoxicity Assay to monitor cytotoxicity in HEK293 cells - 16 hour (AID 1224888); note: nearly all actives have a fitted effect of over 35% in size
Method in brief: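 Dead-cell fluorescence measured kinetically: asymmetric cyanine dye, HEK293, 600 cells/well, 5 h settle, 23 nL cpd/DMSO, 37 C, reads 0–40 h every 8 h.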

[3] = qHTS RealTime-Glo MT Cell Viability Assay in HepG2 cells - 0 hour (AID 1224889); note: nearly all actives have a fitted effect of over 50% in size
Method in brief: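 HepG2 cells (600/well) were dispensed with RealTime-Glo reagents, incubated 5 h at 37 °C, then treated with compounds in DMSO for up to 40 h. Nonlytic NanoLuc luminescence reflecting viable cells was read at each stated time point.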

[4] = A CellTox Green Cytotoxicity Assay to monitor cytotoxicity in HepG2 cells - 8 hour (AID 1224890); note: nearly all actives have a fitted effect of over 45% in size
Method in brief: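 First, HepG2 cells (600/well) mixed with reagent were plated; second, after 5 h at 37 C they received compounds via pintool; third, fluorescence was measured at 0 h through 40 h at 8 h intervals.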

[5] = qHTS assay to identify small molecule antagonists of the estrogen receptor alpha (ER-alpha) signaling pathway using the BG1 cell line in the presence of 0.1 nM 17-beta-estradiol - cell viability counter screen (AID 1259241); note: nearly all actives have a fitted effect of over 40% in size
Method in brief: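 Live-cell protease activity (CellTiter-Fluor fluorescence, 30 min) was read in the same wells after VM7Luc4E2 cells had been exposed to compounds with 0.1 nM 17beta-estradiol for 22 hr at 37C.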

[6] = qHTS assay to identify small molecule antagonists of the androgen receptor (AR) signaling pathway using the MDA cell line in the presence of 0.5 nM R1881 - cell viability counter screen (AID 1259242); note: nearly all actives have a fitted effect of over 45% in size
Method in brief: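 qHTS format. MDA-kb2 (MMTV-luc, AR/GR responsive) + cpd + 0.5 nM R1881 final, 16 hr 37C/0% CO2 → CellTiter-Fluor 30 min → fluorescence intensity.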

[7] = biological target: Estrogen receptor (Homo sapiens) (UniProt P03372); assay: qHTS assay to identify small molecule antagonists of the estrogen receptor alpha (ER-alpha) signaling pathway using the BG1 cell line in the presence of 0.1 nM 17-beta-estradiol (AID 1259244); note: nearly all actives have a fitted effect of over 50% in size
Chain of Estrogen receptor (Homo sapiens) (P03372 whole entry, looked up): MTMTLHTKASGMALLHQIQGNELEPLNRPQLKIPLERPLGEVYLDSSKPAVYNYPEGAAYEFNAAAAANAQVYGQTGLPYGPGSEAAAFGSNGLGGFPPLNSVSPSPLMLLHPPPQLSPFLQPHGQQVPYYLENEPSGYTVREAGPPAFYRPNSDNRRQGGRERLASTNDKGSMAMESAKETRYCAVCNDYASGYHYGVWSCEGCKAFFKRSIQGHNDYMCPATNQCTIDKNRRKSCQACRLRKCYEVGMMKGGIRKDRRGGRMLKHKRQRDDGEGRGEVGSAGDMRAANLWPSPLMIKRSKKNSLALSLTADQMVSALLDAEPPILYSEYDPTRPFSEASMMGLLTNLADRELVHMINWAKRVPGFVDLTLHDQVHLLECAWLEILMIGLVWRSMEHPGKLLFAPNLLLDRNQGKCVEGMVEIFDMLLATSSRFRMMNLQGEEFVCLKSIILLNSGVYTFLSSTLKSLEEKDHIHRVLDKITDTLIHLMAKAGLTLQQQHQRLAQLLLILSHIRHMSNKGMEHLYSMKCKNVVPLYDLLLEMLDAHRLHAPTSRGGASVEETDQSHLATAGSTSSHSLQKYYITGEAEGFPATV
Method in brief: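 Reporter is a stably transfected luciferase under four estrogen responsive elements in VM7Luc4E2 cells expressing native full-length ER-alpha; inhibition of 0.1 nM (final) 17beta-estradiol-driven signal over 22 h is read by luminescence.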

[8] = qHTS assay to identify small molecule HDAC inhibitors (AID 1259364);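 note: wild-type HCT-116 cells with endogenous class I/II HDAC activity; top concentration of the series differs between compounds; nearly all actives have a fitted effect of over 45% in size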
Method in brief: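 Quantitative high-throughput format: overnight-seeded HCT-116 cells got compounds for 2 hr at 37C; HDAC-Glo I/II reagent added, 30 min RT, luminescence measured.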

[9] = qHTS assay to identify small molecule HDAC inhibitors - cell viability counter screen (AID 1259365); note: series mostly up to about 92 µM; nearly all actives have a fitted effect of over 50% in size
Method in brief: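 HCT-116 (wild type), 1,500 cells/well, overnight 37C/5% CO2; compound in DMSO 2hr; CellTiter-Glo 30min RT; luminescence read.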

[10] = qHTS assay to identify small molecule agonists of the sonic hedgehog signaling (Shh) pathway - cell viability counter screen (AID 1259366); note: nearly all actives have a fitted effect of over 50% in size
Method in brief: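 CellTiter-Fluor fluorescence read-out, 1 hr at 37C, added after 23hr compound exposure. Cells: 3T3 Gli1-Luc, an NIH/3T3 clone with stably integrated Gli1-Luc reporter, plated 4hr before compound.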

[11] = qHTS assay to identify small molecule antagonists of the sonic hedgehog signaling (Shh) pathway - cell viability counter screen (AID 1259367); note: nearly all actives have a fitted effect of over 55% in size
Method in brief: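 Fluorescence read-out (CellTiter-Fluor, 1 hr at 37C) taken after 23 hr compound treatment of 3T3 Gli1-Luc cells stimulated with conditioned medium. Cells were seeded at 2,000 per well and pre-incubated 4 hr.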

[12] = qHTS assay to identify small molecule agonists of the sonic hedgehog signaling (Shh) pathway (AID 1259368; calls by dose curve;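 note: NIH/3T3-derived 3T3Gli1-Luc cells carrying a stable Gli1-driven firefly luciferase reporter; series mostly up to about 92 µM; nearly all actives have a fitted effect of over 15% in size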)
Method in brief: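 Quantitative high-throughput format using a Gli1-driven firefly luciferase reporter line derived from NIH/3T3 cells. After a 24 hr compound treatment at 37 C and 5% CO2, luminescence reported Gli1 response element activity.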

[13] = qHTS assay to identify small molecule antagonists of the sonic hedgehog signaling (Shh) pathway (AID 1259369; calls by dose curve; note: nearly all actives have a fitted effect of over 45% in size; note: potency is the fitted concentration of half-maximal effect)
Method in brief: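 Stable Gli1-Luc reporter NIH/3T3 clone; quantitative HTS in stimulated mode with conditioned medium. Luminescence measured after 24hr compound treatment at 37 C.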

[14] = biological target: Estrogen receptor beta (Homo sapiens) (UniProt Q92731); assay: qHTS assay to identify small molecule agonists of the estrogen receptor beta (ER-beta) signaling pathway (AID 1259377; active = well fitted activation curve with a large enough effect in the signal ratio in the repeat runs, not every such curve was filed as active; the % refers to the signal ratio; note: potency is the fitted concentration of half-maximal effect)
Chain of Estrogen receptor beta (Homo sapiens) (Q92731 whole entry, looked up): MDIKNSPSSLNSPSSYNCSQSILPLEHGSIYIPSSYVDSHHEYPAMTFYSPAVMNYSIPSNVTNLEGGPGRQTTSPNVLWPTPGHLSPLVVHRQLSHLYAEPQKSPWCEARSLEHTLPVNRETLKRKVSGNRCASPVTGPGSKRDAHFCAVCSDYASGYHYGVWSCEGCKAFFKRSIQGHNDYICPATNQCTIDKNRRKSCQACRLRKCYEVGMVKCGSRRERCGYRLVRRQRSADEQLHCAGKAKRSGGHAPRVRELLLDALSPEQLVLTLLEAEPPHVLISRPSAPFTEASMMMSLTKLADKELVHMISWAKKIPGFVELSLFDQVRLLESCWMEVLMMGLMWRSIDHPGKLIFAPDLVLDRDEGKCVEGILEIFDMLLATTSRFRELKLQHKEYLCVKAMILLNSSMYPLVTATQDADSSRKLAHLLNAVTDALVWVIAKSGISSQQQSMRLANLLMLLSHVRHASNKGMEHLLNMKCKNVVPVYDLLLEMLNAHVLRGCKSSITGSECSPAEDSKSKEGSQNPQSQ
Method in brief: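 Beta-lactamase reporter readout: fluorescence of LiveBLAzer B/G FRET substrate after 2 h at room temperature, following 16 h compound treatment of ER-beta-UAS-bla HEK293T cells at 37C in 2% charcoal-stripped FBS medium.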

[15] = biological target: Estrogen receptor beta (Homo sapiens) (UniProt Q92731); assay: qHTS assay to identify small molecule antagonists of the estrogen receptor beta (ER-beta) signaling pathway (AID 1259378; active = well fitted inhibition curve with a large enough effect in the signal ratio in the repeat runs, not every such curve was filed as active; the % refers to the signal ratio)
Method in brief: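 ER-beta-UAS-bla HEK293T cells in 2% charcoal-stripped FBS medium treated with compound plus 1nM final 17-beta-estradiol for 16 hr at 37C. Beta-lactamase reporter read by FRET substrate fluorescence after 2 hours at room temperature.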

[16] = qHTS assay to identify small molecule agonists of the androgen receptor (AR) signaling pathway in the presence of an antagonist - cell viability counter screen (AID 1259379);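 note: MDA-kb2 human breast cancer cells carrying an MMTV luciferase reporter; series mostly up to about 92 µM; nearly all actives have a fitted effect of over 25% in size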
Method in brief: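 Nilutamide-containing (3.0uM final) MDA-kb2 cultures, 3,000 cells/well, were treated with compounds across 15 concentrations. After 16 hr at 37C with no CO2, cell viability was determined by CellTiter-Fluor fluorescence in the luciferase assay wells.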

[17] = qHTS assay to identify small molecule agonists of the estrogen receptor beta (ER-beta) signaling pathway - cell viability counter screen (AID 1259380); note: nearly all actives have a fitted effect of over 30% in size
Method in brief: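 Steps: plate ER-beta-UAS-bla HEK293T cells, rest 6 hr; add compounds in DMSO; incubate 16 hr at 37C, 5% CO2; add FRET substrate 2 hr; add CellTiter-Glo, wait 30 min at room temperature; read luminescence.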

Row | SMILES | Potency [1] | Potency [2] | outcome [3] | Potency [4] | Potency [5] | outcome [6] | Potency [7] | Potency [8] | outcome [9] | Potency [10] | Potency [11] | outcome [12] | Potency [13] | Potency [14] | outcome [15] | outcome [16] | Potency [17]
1 | CC(Br)C(=O)O (configuration not stated) | inactive | inactive | inactive | inactive | inactive | inactive | inactive | inactive | inactive | inactive | inactive | inactive | inactive | inactive | inactive | inactive | inactive
2 | O=c1[nH]c2ccccc2c(=O)o1 | inactive | inactive | inactive | inactive | inactive | inactive | inactive | inactive | inactive | inactive | inactive | inactive | inactive |  |  | inactive | inactive
3 | CCCCN(CCCC)SN(C)C(=O)Oc1cccc2c1OC(C)(C)C2 |  | inactive | inactive | inactive | inactive | inactive | inactive | inactive | inactive |  | inactive | inactive | 31.1 µM (active) and inactive |  |  | inactive | inactive
4 | O=S(=O)(c1ccc(O)cc1)c1ccc(O)cc1 | inactive | inactive | inactive | inactive | inactive | inactive | inactive | inactive | inactive |  | inactive | inactive | 34.4 µM (active) | 4.35 µM (active) and 4.33 µM (active) | inactive | inactive | inactive
5 | COC(=O)c1ccccc1N | inactive | inactive | inactive | inactive | inactive | inactive |  |  | inactive | inactive | inactive | inactive | inactive | inactive | inactive | inactive | inactive
6 | [O-][Cl+2]([O-])O | inactive | inactive | inactive | inactive | inactive | inactive | inactive |  | inactive |  | inactive | inactive | inactive | inactive | inactive | inactive | inactive
7 | CC(C)OC(=O)Nc1cccc(Cl)c1 | inactive | inactive | inactive | inactive | inactive | inactive | inactive |  | inactive |  | inactive | inactive | inactive | inactive | inactive | inactive | inactive
8 | Cc1ccc(N)cc1Cl | inactive | inactive | inactive | inactive | inactive | inactive | inactive |  | inactive | inactive | inactive | inactive | inactive | inactive | inactive | inactive | inactive
